Structures are written as SMILES. Inconclusive results are not listed. Calls of active or inactive are those of the source. Rule for the calls: active = hit-call score of the fitted dose curve at least 0.9, where 1 is the maximum; inconclusive = response in the unintended direction; inactive = score below 0.9.

Sequence of Estrogen receptor (Homo sapiens) (P03372 whole entry, looked up): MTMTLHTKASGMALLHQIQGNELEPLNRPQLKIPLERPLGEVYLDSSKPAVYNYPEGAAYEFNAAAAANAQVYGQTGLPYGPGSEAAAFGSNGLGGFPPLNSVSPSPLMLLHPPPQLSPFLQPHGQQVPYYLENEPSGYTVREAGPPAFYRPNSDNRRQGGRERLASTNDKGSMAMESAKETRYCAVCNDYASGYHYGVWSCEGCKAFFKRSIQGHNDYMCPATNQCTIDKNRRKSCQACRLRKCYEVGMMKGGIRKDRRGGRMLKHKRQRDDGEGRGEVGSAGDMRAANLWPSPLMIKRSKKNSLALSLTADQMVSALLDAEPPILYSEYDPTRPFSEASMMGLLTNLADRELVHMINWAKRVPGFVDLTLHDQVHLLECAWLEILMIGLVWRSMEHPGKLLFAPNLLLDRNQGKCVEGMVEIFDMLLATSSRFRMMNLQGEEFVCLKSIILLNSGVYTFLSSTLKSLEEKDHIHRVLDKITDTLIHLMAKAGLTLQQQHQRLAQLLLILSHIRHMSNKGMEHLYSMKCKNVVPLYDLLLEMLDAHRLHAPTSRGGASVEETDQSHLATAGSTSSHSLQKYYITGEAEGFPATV

One assay deals with Estrogen receptor (Homo sapiens) (UniProt P03372). The assay is described as follows: NVS_NR_hER: NovaScreen (NVS) Nuclear Receptor Binding Assay for human Estrogen Receptor (ER) (AID 2283348). The gist of the method:
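Radiodetection of ligand displacement in a lysate-based, cell-free format using MCF7 extracts, read at 18 hours. Duplicate 25 uM primary testing, then concentration series for actives.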
Consider `CCCCCCCCCCCC(=O)N(C)CC(=O)O`, for which the result was inactive.

For the molecule `CO[Si](C)(C)OC`, the outcome was inactive.

For `Cc1cc(C)n(CO)n1`, the outcome was inactive.

The next assay shares this target. The assay is described as follows: OT_ER_ERaERa_1440: Odyssey Thera (OT) 24-hour HEK293T Protein-Complementation Assay for Estrogen Receptor-alpha/-alpha Homodimer (AID 2283349).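 Note: hits raise fluorescence above DMSO for agonists and antagonists alike.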 The gist of the method: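 Stably transfected HEK293T; ERα LBD homodimer PCA. 24 h dosing, fluorescence intensity read, gain-of-signal vs DMSO.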
Take `O=C(O)CC(C(=O)O)S(=O)(=O)O` (stereo not given): the result was inactive.

On to `COC(=O)c1ccccc1C`, for which the molecule was called inactive.

In the case of `CCC[Si](OC)(OC)OC`, the outcome was inactive.

For `C/C=C/C=C/CCCCCCCO`, the call was inactive.

As for `C=CCOC(=O)c1ccc(C(=O)OCC=C)c(C(=O)OCC=C)c1`, the molecule was called inactive.

As for `C=C[C@@]1(C)CC(=O)[C@]2(O)[C@@]3(C)[C@@H](O)CCC(C)(C)[C@@H]3[C@H](O)[C@H](OC(C)=O)[C@@]2(C)O1`, the molecule was classed as inactive.

By AC50 is commonly meant the midpoint of the concentration-response curve, whichever way the signal moves. As for `CC1=CC=C(C(C)C)CC1`, the AC50 is 31.5 µM (active).

As for `CCCCC(C=O)CC` (stereo not given), the outcome was inactive.

Take `CCOC(=O)c1ccccc1C`: the molecule was classed as inactive.

For the molecule `CCCCCCCCCCCC(=O)N(C)CC(=O)O`, the molecule was classed as inactive.

Regarding `O=C(O)CCC(=O)O`, the molecule was classed as inactive.

In the case of `CO[Si](C)(C)OC`, the call was inactive.

As for `COc1ccc(C(=O)c2ccccc2)c(O)c1`, the AC50 was 66.7 µM (active).

In the case of `CC(=O)OC1CCCCC1C(C)(C)C` (stereo not given), the outcome was inactive.

On to `CCC(C)(O)CCCC(C)C` (stereo not given), for which the call was inactive.

For the molecule `CC12CCC(CC1)C(C)(C)O2`, the result was inactive.

Regarding `CCCCc1ccc(Cl)cc1`, the outcome was inactive.

For `CC(=O)c1ccccc1O`, the result was inactive.

Regarding `CCOC(=O)c1ccc(C)cc1`, the call was inactive.

Consider `CC(=O)/C=C/C1C(C)=CCCC1(C)C` (stereo not given), for which the molecule was classed as inactive.

For the molecule `C=C(C)C1CC=C(C)CC1` (stereo not given), the call was inactive.

Turning to `CCCCCCCCCCCCCC(=O)OC(C)C`, the molecule was called inactive.

As to `CCCCC(CC)COS(=O)(=O)O` (stereo not given), the molecule was called inactive.

Regarding `CCCCCCOc1ccc(N)cc1`, the AC50 was 23.9 µM (active).

As to `O=C(OCCc1ccccc1)c1ccccc1`, the outcome was inactive.

In the case of `CCCCC(=O)O`, the result was inactive.

Consider `Cc1c(C(=O)c2c[nH]n(C)c2=O)ccc(S(C)(=O)=O)c1C1=NOCC1`, for which the result was inactive.

`Cc1cc(C)n(CO)n1`: the call was inactive.

For the molecule `CC(C)(C)N`, the molecule was called inactive.

As for `CCCC(CC)c1ccccc1` (stereo not given), the call was inactive.

With `O=C(O)c1ccc2c(c1)C(=O)OC2=O`, the molecule was called inactive.

Consider `CCc1cccc(C)c1N`, for which the AC50 was 74.6 µM (active).

The values are drawn from PubChem BioAssay (EPA / NIEHS).
